Screening results as filed in PubChem.
Shiga inhibitor = inhibitors of Shiga toxin in Vero cells; Vero cells, Shiga toxin protein synthesis inhibition reporter; inhibition, % at 38.7 µM; hit rate 9.2% among 290,000; in the data active means inhibition mostly above about 28%, no sharp cut-off; inactive means mostly below about 43%; further: 0% is about no effect
NS1 function inh = blocks influenza NS1 protein function; Potency, µM (doses to about 46.1 µM), for inactives: at the top dose activity, positive = more growth; hit rate 0.4% among 270,000; AID 2326; further: potency means the concentration at half of the fitted maximal effect; actives are rising curves; nearly all actives have a fitted effect of over 50% in size
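In this qHTS, NS1 from influenza A is expressed in budding yeast, where it slows growth. Cells are switched from glucose to 2% galactose medium (pH 6.0, -URA), treated with compound, and growth recovery is read at OD600.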
CHX counter = counter-screen hit for Shiga toxin inhibitors, cycloheximide | cell reporter, cycloheximide protein synthesis inhibition counterscreen | max response, % | hit rate 12% among 300,000 | AID 2314; in the data active means max response mostly above about 13%, no sharp cut-off; inactive means mostly below about 14%; further: read at 38.3 µM for the half of the compounds with a filed dose; 0% is about no effect
SARS PLpro yeast = blocks SARS-CoV papain-like protease in a yeast assay | Potency, µM (doses to about 32.9 µM), for the others: top-dose activity, positive = growth rescue, actives largely listed as activators | S. cerevisiae expressing SARS-CoV PLpro, growth rescue | AID 485353 | hit rate 0.19% among 330,000; further: potency means the concentration at half of the fitted maximal effect; 0% is about no effect; nearly all actives have a fitted effect of over 55% in size
The depositor's hits bear a star; i = inactive; ? = inconclusive; . = no result given; + = active, no number. Sampled rows, rich in hits. Any-hit rate of the full collection: about 12%. Unless noted, the call rests on the fitted dose curve.

SMILES	Shiga inhibitor	NS1 function inh	CHX counter	SARS PLpro yeast
CCCCSCc1nc2ccccn2c1Br	56*	.	31*	12%
O=C(Nc1ccc(C(=O)N2CCN(c3ccccc3F)CC2)cc1)C1=CSCCO1	31*	-17%	26*	-3%
COc1ccccc1Nc1nc(C)cc(C)n1	15	2%	-3	26%
C/C(=N/OC(=O)c1ccccc1Br)c1ccc(C)cc1	139*	-132%	66*	-28%
Cc1ccc(CNC(=O)c2ccc(OCC3CCCO3)cc2)cc1 (stereo not given)	16	3%	15*	9%
O=C(NCCC1=CCCCC1)c1ccc(Cl)c(S(=O)(=O)N2CCOCC2)c1	+	-31%	12	-2%
O=C(Nc1cccc(Br)c1)c1ccccc1-c1ccccc1	-11	-39%	0	-63%
O=C(CN1C(=O)NC2(CCCc3ccccc32)C1=O)Nc1cc(F)ccc1F (stereo not given)	.	.	.	0%
CC(NC(=O)C(=O)N/N=C\c1cccc([N+](=O)[O-])c1)c1ccccc1 (stereo not given)	5	8%	8	0%
COc1ccc(S(=O)(=O)N(CC(=O)N2CCOCC2)c2cc(Cl)ccc2OC)cc1OC	-1	-18%	-1	1%
Cc1cc(-c2nnc(SCC(=O)Nc3nc(-c4ccccc4)cs3)o2)no1	20	?	-3	0%
Cc1ccc(OCCCn2cc(C#N)c3ccccc32)cc1	68*	8%	24*	-11%
COc1ccccc1N1C(=O)S/C(=C\c2ccc(C)s2)C1=O	28*	-61%	22*	-6%
CC(=O)Nc1ccc(OCc2ccc3c(c2)OCO3)cc1	167*	-9%	46*	-10%
CN(C)S(=O)(=O)c1cccc(C(=O)N2CCN(C(=O)C3CCCO3)CC2)c1 (stereo not given)	.	.	.	2%
Cc1c(Cl)cccc1NC(=O)CCN1CCC(C(N)=O)CC1	.	9%	-3	1%
CC(=O)Nc1sc2c(c1C(c1ccccc1Cl)N1CCN(CCO)CC1)CCCC2 (stereo not given)	-14	1%	-4	0%
O=C(N=C1SC2CS(=O)(=O)CC2N1Cc1ccc(F)cc1)C1CCCO1 (stereo not given)	18	12%	-2	-1%
Fc1ccc(-c2csc(Nc3ccccn3)n2)cc1	92*	1%	48*	-4%
COc1ccc(/C(N)=N/OC(=O)c2ccc(OC)c([N+](=O)[O-])c2)cc1OC	3	0%	-3	-1%
Cc1cc(-c2nnc(CCC(=O)N(C)Cc3ccsc3)o2)no1	34	4%	21*	-1%
Cn1c(SCC(=O)OCc2ccccc2)nnc1-c1ccco1	-4	-14%	-3	0%
O=C(O)CNC(=O)CCCn1nnc2ccccc2c1=O	9	2%	-2	0%
CS(=O)(=O)Nc1ccc(C(=O)NCCC2=CCCCC2)cc1	144*	3%	55*	.
CCCCc1c(C)nn(-c2nnc3c4ccccc4n(C)c3n2)c1C	49*	6%	21*	2%
SMILES	Shiga inhibitor	NS1 function inh	CHX counter	SARS PLpro yeast
O=C(CSc1nc(N2CCCCC2)nc(N2CCCCC2)n1)NC1CCCCC1	.	-22%	.	.
COc1ccc(/C=N/NC(=O)CNC(=O)c2ccncc2)cc1	-4	-1%	-2	1%
Cc1occc1C(=O)NNC(=O)c1ccccc1C(=O)O	69*	7%	24*	-1%
Cn1ncc2c(NNC(=O)c3ccc(Cl)c(Cl)c3)ncnc21	13	-8%	8	22%
Cc1cc(F)ccc1NCC(=O)Nc1ccccc1Br	116*	-11%	26*	-41%
COc1cc(CNc2ncn[nH]2)ccc1OCc1cccc(C)c1	70*	2%	48*	0%
CCC(=O)NCCc1nc2cc(NC(=O)c3ccc(F)cc3)ccc2n1C	89*	0%	43*	-1%
COc1ccc(CNc2ccc(C)c(C)c2)cc1	57*	2%	41*	0%
COc1cc(N(C)C)c([N+](=O)[O-])cc1C(=O)N1CCOCC1	-8	1%	-2	0%
Cc1ccc2nc(SCC(=O)N/N=C/c3ccco3)cc(C)c2c1	8	.	1	-1%
Cc1nn(CC(=O)NCc2ccc(OC(C)C)cc2)c(=O)c2cc(-c3ccccc3)nn12	-3	-5%	8	0%
c1ccc2[nH]c(CN3CCOCC3)nc2c1	-10	11%	6	18%
COc1ccc(OC)c(S(=O)(=O)N2CCCC(C(=O)N3CCCC3)C2)c1 (stereo not given)	-3	4%	-2	17%
C=CCOc1cccc(C(=O)N2CCCC(Nc3ccc4c(c3)OCCO4)C2)c1 (stereo not given)	-16	1%	11	-5%
COc1ccc(C(=O)NC(=S)NNC(=O)c2cnccn2)cc1	6	-1%	13	-26%
O=C(Nc1ccc(F)cc1F)c1ccco1	38	2%	17	.
Cc1ccc(Nc2c(-c3ccco3)nc3ccccn23)cc1	97*	?	30*	-21%
CN(C)c1ccc(/C=C/c2ccncc2)cc1	68*	-11%	32*	-1%
Oc1ccc(O)c(-c2cnns2)c1	-4	17%	-3	3%
CC1(C)O[C@H]2C[C@@H]3[C@H]4CCC5=CC(=O)C=C[C@]5(C)[C@@]4(F)[C@@H](O)C[C@]3(C)[C@]2(C(=O)CO)O1	7	.	-3	.
CCOCCCNC(=S)Nc1ccc(Br)cc1Cl	36	-6%	12*	0%
CCN(CC)C(=O)C(=O)c1cn(CC(=O)N2CCc3ccccc3C2)c2ccccc12	6	.	6	2%
Cc1ccc(N=Cc2c(O)c3ccccc3n(C)c2=O)cc1	59	-10%	14*	0%
O=C1c2ccccc2C(=O)N1c1cccc(-c2csc(Nc3ccc4c(c3)OCO4)n2)c1	71*	29%	20*	15%
CCc1ccc2c(c1)C(c1ccc(N3CCOCC3)cc1)=NNC(c1ccncc1)=N2	-34	1%	1	-2%
SMILES	Shiga inhibitor	NS1 function inh	CHX counter	SARS PLpro yeast
CCOc1ccc(/C=C2\SC(=O)N(c3ccc(O)cc3)C2=O)cc1OC	13	0%	20*	3%
COc1ccc(Nc2nnc(SCC(=O)Nc3cc(C)on3)s2)cc1	12	-8%	-1	0%
Cc1c(NC(=S)N2CCN(c3ccc(F)cc3)CC2)c(=O)n(-c2ccccc2)n1C	16	-8%	-1	0%
CC1(C)Cc2c(sc(NC(=O)c3ccc(Br)o3)c2C#N)CO1	71*	-6%	45*	-4%
Clc1ccc(C2=NN=C3COc4ccccc4N3C2)cc1	2	16%	-2	-14%
CCNC(=S)Nc1ccc(Cl)cc1Cl	35	3%	-3	?
CCCN1CCC(=O)N(C(CSc2ccc(Br)cc2)c2ccccc2)CC1 (stereo not given)	77*	.	50*	.
CN(C)S(=O)(=O)c1cccc(NC(=O)c2c[nH]c3ccccc23)c1	64*	8%	16*	1%
CN(C(=O)c1cccnc1)c1nnc(-c2ccccn2)s1	138	-4%	51*	10%
COc1ccc(C(=O)N/N=C/c2ccc(OC)c(CN3CCCc4ccccc43)c2)cc1	1	?	9.4*	-12%
COc1ccc(C(=O)/C(=C/O)N=Nc2ccc(F)cc2)cc1	76*	.	58*	-19%
Cn1c(SCC(=O)c2ccc(-c3ccccc3)cc2)nnc1-c1ccco1	29*	-33%	28*	-11%
CC(=O)c1cccc(NC(=S)NC(=O)c2cccc(Cl)c2)c1	+	-7%	30*	-12%
